Inconclusive results are not listed. Values without a mark were called inactive. Activity calls are given as the source filed them. The call rests on the fitted dose curve; in most records, active means well fitted inhibition curve with a large enough effect; inconclusive means small, poorly fitted or top-dose-only effect; inactive means flat fitted curve, though single readings scatter.
biological target: Calcium and integrin-binding protein 1 (Homo sapiens) (UniProt Q99828); experiment: Primary qHTS for Identification of Calcium Integrin Binding Protein 1 (CIB1) Competitor (AID 1508620); conditions: CIB1-GST / FITC-alphaIIb peptide fluorescence polarization; series mostly up to 114 µM; activity change, negative = inhibition: at the top concentration;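 further: GST tagged CIB1 binding a fluorescein labelled alphaIIb integrin peptide tracer; top concentration of the series differs between compounds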
In short: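 Fluorescence polarization competition: CIB1-GST (1 uM final) preincubated with compound 15 min at room temperature, then FITC-labeled alphaIIb peptide (100 nM final) added for another 15 min. Polarization read at Ex 480/Em 540.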
On the % scale 0 is the no-effect control and ±100 the full control effect.

Chain of Calcium and integrin-binding protein 1 (Homo sapiens) (Q99828 whole entry, looked up): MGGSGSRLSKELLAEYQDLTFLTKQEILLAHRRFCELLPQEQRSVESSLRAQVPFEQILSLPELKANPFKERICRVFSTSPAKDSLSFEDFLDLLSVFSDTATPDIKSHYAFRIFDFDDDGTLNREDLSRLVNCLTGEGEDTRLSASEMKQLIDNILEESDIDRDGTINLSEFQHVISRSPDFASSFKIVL

Point of comparison: `COc1ccc(C2=Nn3c(nnc3-c3ccc(OC)cc3OC)SC2)c(OC)c1`, “activity change, negative = inhibition” value -0.296%. Against it:
- CC(C)(C)OC(=O)N1CCN(c2ccc(NCc3ccc(-c4cccc([N+](=O)[O-])c4)o3)cc2)CC1 — lower, -3.14%
- Cc1cc(NS(=O)(=O)c2ccc(NC(=O)C(C)(C)c3ccc(Cl)c(Cl)c3)cc2)no1 — lower, -19%
- O=C1c2ccccc2C(=O)N1Cc1cccnc1 — higher, -0.263%
- O=C(CNC(=O)c1ccccc1)OC(Cc1ccccc1)C(=O)Nc1cc(C(F)(F)F)ccc1Cl (stereo not given) — higher, 1.53%
- CN1C(=O)Cc2cc([S+](=O)([O-])N3CCN([S+](=O)([O-])c4c(F)cccc4F)CC3)ccc21 — lower, -7%
- O=C(Cc1ccc(Cl)c(Cl)c1)Nc1ccc([S+](=O)([O-])Nc2ccc([N+](=O)[O-])cc2)cc1 — lower, -12.3%
- Cc1ccccc1C(=O)N1CCc2cc(-c3ccnc(NC(=O)Cc4ccccc4)n3)ccc21 — higher, 4.64%
- Cc1cc(C)nc(NC(=S)N2CCN(c3cncnc3)CC2)c1 — lower, -0.398%
- CC(C)(C)OC(=O)N1CCN(c2ccc(NCc3ccc(-c4ccc(C#N)cc4)o3)cn2)CC1 — lower, -1.79%
- O=c1c2ccccc2nc2sc(Nc3ccc4c(c3)CNC4)nn12 — higher, 9.1%
- CCOC(=O)c1cccc(-n2cnc(/C=C3\NC(=O)N(CC(=O)O)C3=O)c2)c1 — higher, 16.2%
- O=C1CCCC2=C1C(c1cccc(Oc3ccccc3)c1)N=C(Nc1nc3ccccc3o1)N2 (stereo not given) — lower, -0.432%
- Cc1cnc(-c2ccccc2C(C)C)nc1NCC1CCN(C2COC2)CC1 — higher, 1.25%
- Cc1cc(-c2nnc3n2CCCCC3)c(C)n1-c1ccc([N+](=O)[O-])cc1 — lower, -8.18%
- CC(=O)Nc1ccc(OCc2cccc(-c3nc4ccccc4c(=O)n3Cc3ccco3)c2)cc1 — lower, -19.1%
- O=C1CCc2cc(S(=O)(=O)Nc3ccc4c(c3)OCCO4)ccc2N1 — higher, 0.261%
- CC(C)(C)OC(=O)n1c2ccsc2c2cnn(Cc3ccccc3F)c(=O)c21 — lower, -2.96%
- CN(C)c1cccc(-c2cnc(N3CCC(C(N)=O)CC3)nc2)c1 — higher, 3.93%
- COc1cccc(CNc2ccc(S(=O)(=O)Nc3nccs3)cc2)c1 — lower, -12.4%
- COc1ccc(S(=O)(=O)Nc2ccc(C)c(C)c2)cc1 — higher, -0.199%
- O=C(Nc1ccc(F)c(C(F)(F)F)c1)Nc1nnc(-c2ccncc2)o1 — lower, -1.46%
- COc1cccc(NC(=S)N2CCN(c3ccccc3C(F)(F)F)CC2)n1 — lower, -3.06%
- Cc1csc(CNc2ncnc3ccc(-c4ccco4)cc23)c1 — higher, 2.36%
- Cc1ccc(C[C@H](C(=O)O)N2C(=O)c3ccc(C(=O)O)cc3C2=O)cc1 — higher, 2.82%
- N#Cc1nc(Nc2cccc(-c3ccccc3)c2)nc(NC2CCCC2)n1 — higher, 4.96%
- Cc1cc(C)n2ncc(C(=O)Nc3ccccc3Sc3ccccc3)c2n1 — lower, -2.02%
- COc1ccc(/C=C2/C(=O)Nc3ccccc32)cc1O — lower, -15.2%
- COc1ccc(C2=Nn3c(nnc3-c3ccccc3O)SC2)cc1OC — lower, -9.78%
- COc1cc(OC)cc(C2=Nn3c(nnc3-c3ccccc3O)SC2)c1 — lower, -5.14%
- Cc1cc(C)nc(NC(=S)N2CCN(c3ccc(S(C)(=O)=O)cc3F)CC2)c1 — lower, -4.21%
- O=[N+]([O-])c1cccc(S(=O)(=O)N2CCN(S(=O)(=O)c3ccc4c(c3)OCCO4)CC2)c1 — lower, -4.4%
- Oc1ccc(COc2cccc3ccccc23)c2cccnc12 — higher, 2.17%
- O=C1CCCC2=C1C1(CCCC1)N=C(Nc1nc3cc4ccccc4cc3o1)N2 — lower, -2.54%
- Cc1cc2c(s1)c1cnn(Cc3cccc(F)c3)c(=O)c1n2C — higher, 8.73%
- Cc1ccc(-c2ccc(C(C)Nc3nc(-c4ccccc4C(C)C)ncc3C)cc2)cn1 (stereo not given) — higher, 2.57%
- O=C(/C=C/c1ccc(OC(F)(F)F)cc1)Nc1cccc([S+](=O)([O-])Nc2ccccc2F)c1 — higher, 7.8%
- Cc1ccnc(NC(=S)N2CCN(c3ccc(C(F)(F)F)cc3[N+](=O)[O-])CC2)c1 — lower, -9.39%

`COc1cccc(CNc2ccc(S(=O)(=O)Nc3ncc(C)s3)cc2)c1O` was tested, and the Potency was “inactive”.
`CN1CCN(c2cccc(Nc3nn4c(=O)c5ccccc5nc4s3)c2)CC1` was tested, and the Potency was “inactive”.
